Test results from the supplement of paper PMC10849652.
About 7,900 targets were measured; listed, in parts, are those with a hit and a random draw of the rest. About 0.6% of all pairs of compound and target were hits.

Tests used:
Experiment in all cases: log2 fold change, soluble protein after heating vs DMSO (PISA); higher = thermal stabilisation; K562 cells, 10 uM, 30 min; active = over 0.2 and 3.5 SD of the protein, either way, in both replicates (recomputed)
[1] = compound: C1=CC=C(C=C1)[C@H](COC2=CC3=C(C=C2)NC(=O)N3)NC(=O)C4=CC=CN(C4=O)CC5=CC(=C(C=C5)F)F
Summary of the method: (§1)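 K562 cells at 2×10^6 cells/mL were exposed to 10 μM compound for 30 min, then aliquots were heated for 3 min across 48°C-58°C, pooled, and extracted in PBS containing 0.5% NP-40 at 4°C. The supernatant after 21,000xg for 90 min was taken as soluble protein and measured by TMTpro 16plex LC-MS/MS with channel sums equalised. Thermal stability is reported relative to control samples, with values from duplicates. Fold changes are given on a log2 scale.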

[2] = compound: CC1=C(SC2=C1C(=N[C@H](C3=NN=C(N32)C)CC(=O)N)C4=CC=C(C=C4)Cl)C
Summary of the method: as §1

[3] = compound: CC1=C2C(=CC=C1)N=C(N(C2=O)C3=CC=CC=C3C)CN4C=NC5=C(N=CN=C54)N
Summary of the method: as §1

[4] = compound: Cc1sc2c(c1C)C(c1ccc(Cl)cc1)=N[C@@H](CC(=O)OC(C)(C)C)c1nnc(C)n1-2
Summary of the method: as §1

[5] = compound: c1ccc([C@@H]2C[C@H]2NC2CCNCC2)cc1
Summary of the method: as §1

Measured: log2 fold change

VPS51 (UniProt Q9UID3)
inactive: [1] -0.047 | [2] 0.026 | [3] 0.047 | [4] -0.048 | [5] -0.044

TRIM23 (UniProt P36406)
inactive: [1] 0.023 | [2] 0.122 | [3] 0.049 | [4] -0.096 | [5] -0.05

UBIAD1 (UniProt Q9Y5Z9)
inactive: [1] 0.012 | [2] 0.029 | [3] 0.068 | [4] -0.074 | [5] 0.093

VPS52 (UniProt Q8N1B4)
inactive: [1] 0.068 | [2] 0.036 | [3] 0.137 | [4] -0.057 | [5] -0.028

TXNL1 (UniProt O43396)
inactive: [1] 0.005 | [2] 0.051 | [3] 0.056 | [4] -0.01 | [5] 0.015

UBE2J2 isoform 3 (UniProt Q8N2K1)
inactive: [1] 0.003 | [2] 0.078 | [3] -0.106 | [4] -0.014 | [5] -0.144

TRMT10C (UniProt Q7L0Y3)
inactive: [1] -0.018 | [2] 0.029 | [3] 0.085 | [4] 0.005 | [5] -0.08

WDR62 isoform 4 (UniProt O43379)
inactive: [1] 0.007 | [2] 0.027 | [3] 0.031 | [4] 0.004 | [5] 0.009

TMEM208 (UniProt Q9BTX3)
inactive: [1] -0.101 | [2] 0.02 | [3] 0.088 | [4] -0.14 | [5] 0.031

TRMT61A (UniProt Q96FX7)
inactive: [1] 0.157 | [2] -0.033 | [3] -0.051 | [4] 0.141 | [5] -0.049

TNNC2 (UniProt P02585)
inactive: [1] 0.043 | [2] 0.004 | [3] 0.06 | [4] -0.624 | [5] 0.031

TSFM (UniProt P43897)
Sequence of UniProt P43897 (P43897 whole entry, looked up): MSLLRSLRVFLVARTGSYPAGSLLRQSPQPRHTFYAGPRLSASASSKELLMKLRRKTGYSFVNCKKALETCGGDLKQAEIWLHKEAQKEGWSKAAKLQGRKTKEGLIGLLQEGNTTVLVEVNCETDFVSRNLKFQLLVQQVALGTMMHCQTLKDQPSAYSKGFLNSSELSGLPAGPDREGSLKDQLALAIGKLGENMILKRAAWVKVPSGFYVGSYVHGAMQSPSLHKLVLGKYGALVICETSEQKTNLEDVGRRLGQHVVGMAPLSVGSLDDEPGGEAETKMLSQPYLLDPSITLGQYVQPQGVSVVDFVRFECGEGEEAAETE
inactive: [1] -0.17 | [2] 0.03 | [3] 0.177 | [4] -0.138 | [5] 0.012

WASHC2A (UniProt Q641Q2)
inactive: [1] -0.006 | [2] -0.041 | [3] -0.017 | [4] 0.069 | [5] 0.033

TRIM44 (UniProt Q96DX7)
Sequence of UniProt Q96DX7 (Q96DX7 whole entry, looked up): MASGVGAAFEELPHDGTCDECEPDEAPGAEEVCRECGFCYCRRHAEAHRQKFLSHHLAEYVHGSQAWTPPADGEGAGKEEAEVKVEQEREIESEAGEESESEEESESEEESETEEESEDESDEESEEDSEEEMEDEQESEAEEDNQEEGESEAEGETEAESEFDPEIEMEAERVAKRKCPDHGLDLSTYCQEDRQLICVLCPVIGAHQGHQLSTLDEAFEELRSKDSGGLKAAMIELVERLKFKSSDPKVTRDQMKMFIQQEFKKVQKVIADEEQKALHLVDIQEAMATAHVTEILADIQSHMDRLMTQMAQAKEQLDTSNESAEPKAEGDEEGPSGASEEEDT
inactive: [1] -0.027 | [2] 0.008 | [3] -0.002 | [4] -0.006 | [5] 0.012

TRMT10A (UniProt Q8TBZ6)
inactive: [1] -0.038 | [2] 0.028 | [3] 0.006 | [4] -0.033 | [5] -0.055

TUBA4A (UniProt C9JJQ8)
inactive: [1] -0.081 | [2] 0.036 | [3] 0 | [4] -0.011 | [5] 0.229

TRAPPC11 (UniProt Q7Z392)
Sequence of UniProt Q7Z392 (Q7Z392 whole entry, looked up): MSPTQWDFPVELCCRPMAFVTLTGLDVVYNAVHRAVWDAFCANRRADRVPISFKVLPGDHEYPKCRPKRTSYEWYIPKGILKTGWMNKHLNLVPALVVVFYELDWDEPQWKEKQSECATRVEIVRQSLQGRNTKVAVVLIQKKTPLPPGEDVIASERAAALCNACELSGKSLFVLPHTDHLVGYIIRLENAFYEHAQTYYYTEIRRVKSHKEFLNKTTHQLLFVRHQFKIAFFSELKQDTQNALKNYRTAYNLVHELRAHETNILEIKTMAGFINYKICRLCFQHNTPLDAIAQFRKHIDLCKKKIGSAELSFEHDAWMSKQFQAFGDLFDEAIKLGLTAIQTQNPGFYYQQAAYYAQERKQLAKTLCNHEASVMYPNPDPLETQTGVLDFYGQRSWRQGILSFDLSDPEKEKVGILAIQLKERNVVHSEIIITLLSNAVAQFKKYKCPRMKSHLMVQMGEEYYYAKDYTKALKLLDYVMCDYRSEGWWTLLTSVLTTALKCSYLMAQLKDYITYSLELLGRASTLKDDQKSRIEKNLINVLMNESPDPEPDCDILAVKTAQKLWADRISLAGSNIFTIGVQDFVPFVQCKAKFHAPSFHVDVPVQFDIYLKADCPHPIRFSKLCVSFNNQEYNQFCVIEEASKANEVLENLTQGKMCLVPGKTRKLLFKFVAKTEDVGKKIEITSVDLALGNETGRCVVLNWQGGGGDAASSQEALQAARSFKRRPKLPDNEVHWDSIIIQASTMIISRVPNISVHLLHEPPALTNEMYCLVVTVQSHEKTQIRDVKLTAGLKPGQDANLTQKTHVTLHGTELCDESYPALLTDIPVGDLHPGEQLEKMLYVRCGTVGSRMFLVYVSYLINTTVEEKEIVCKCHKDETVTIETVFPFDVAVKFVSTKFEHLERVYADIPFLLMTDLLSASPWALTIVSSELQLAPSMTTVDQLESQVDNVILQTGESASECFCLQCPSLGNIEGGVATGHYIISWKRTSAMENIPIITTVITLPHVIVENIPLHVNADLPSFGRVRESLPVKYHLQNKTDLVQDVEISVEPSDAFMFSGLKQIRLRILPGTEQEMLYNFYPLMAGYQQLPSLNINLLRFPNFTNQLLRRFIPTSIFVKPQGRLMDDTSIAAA
inactive: [1] 0.004 | [2] 0.117 | [3] 0.077 | [4] -0.031 | [5] 0.027

TOE1 (UniProt Q96GM8)
inactive: [1] 0.049 | [2] -0.036 | [3] -0.095 | [4] 0.065 | [5] 0.014

VPS16 (UniProt Q9H269)
inactive: [1] -0.188 | [2] 0.048 | [3] 0.106 | [4] -0.021 | [5] -0.038

TMEM128 (UniProt Q5BJH2)
inactive: [1] -0.038 | [2] -0.001 | [3] 0.185 | [4] -0.1 | [5] 0

VPS37A (UniProt Q8NEZ2)
inactive: [1] -0.076 | [2] 0.088 | [3] 0.126 | [4] 0.007 | [5] 0.036

UBE2Q1 (UniProt Q7Z7E8)
inactive: [1] -0.041 | [2] 0.061 | [3] 0.053 | [4] -0.001 | [5] 0.062

TTI1 (UniProt O43156)
inactive: [1] -0.034 | [2] 0.136 | [3] 0.022 | [4] -0.025 | [5] -0.085

TPP1 (UniProt O14773)
inactive: [1] 0.019 | [2] 0.048 | [3] -0.02 | [4] 0.036 | [5] -0.067

TRABD (UniProt Q9H4I3)
Sequence of UniProt Q9H4I3 (Q9H4I3 whole entry, looked up): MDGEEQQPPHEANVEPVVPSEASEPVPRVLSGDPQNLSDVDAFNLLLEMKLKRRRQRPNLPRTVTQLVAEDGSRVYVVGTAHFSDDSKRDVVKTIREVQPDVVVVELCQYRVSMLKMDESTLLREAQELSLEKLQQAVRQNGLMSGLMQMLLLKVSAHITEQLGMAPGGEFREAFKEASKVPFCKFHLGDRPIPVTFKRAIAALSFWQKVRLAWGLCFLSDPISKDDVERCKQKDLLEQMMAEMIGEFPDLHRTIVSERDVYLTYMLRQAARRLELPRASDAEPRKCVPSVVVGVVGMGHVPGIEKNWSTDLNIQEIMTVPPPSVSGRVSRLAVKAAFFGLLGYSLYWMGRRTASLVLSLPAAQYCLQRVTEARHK
inactive: [1] 0.005 | [2] -0.034 | [3] -0.054 | [4] 0.027 | [5] -0.054

TMEM184C (UniProt Q9NVA4)
Sequence of UniProt Q9NVA4 (Q9NVA4 whole entry, looked up): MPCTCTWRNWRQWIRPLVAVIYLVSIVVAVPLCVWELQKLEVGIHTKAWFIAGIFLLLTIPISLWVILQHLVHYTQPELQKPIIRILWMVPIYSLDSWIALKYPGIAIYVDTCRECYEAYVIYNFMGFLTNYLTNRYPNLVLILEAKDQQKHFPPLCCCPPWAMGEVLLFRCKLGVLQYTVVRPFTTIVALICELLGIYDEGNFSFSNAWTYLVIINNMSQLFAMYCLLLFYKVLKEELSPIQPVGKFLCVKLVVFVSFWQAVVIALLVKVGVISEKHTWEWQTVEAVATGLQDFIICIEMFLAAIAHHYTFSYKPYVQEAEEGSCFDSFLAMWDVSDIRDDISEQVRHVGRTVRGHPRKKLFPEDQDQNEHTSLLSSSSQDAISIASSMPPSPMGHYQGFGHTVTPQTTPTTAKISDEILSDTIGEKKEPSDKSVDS
inactive: [1] 0 | [2] 0.078 | [3] 0.022 | [4] 0.045 | [5] 0.22

UFL1 (UniProt O94874)
inactive: [1] -0.072 | [2] 0.012 | [3] 0.039 | [4] 0.001 | [5] -0.066

XPNPEP1 isoform 3 (UniProt Q9NQW7)
inactive: [1] -0.017 | [2] 0.081 | [3] 0.021 | [4] 0.002 | [5] -0.029

TNPO1 (UniProt Q92973)
inactive: [1] -0.017 | [2] 0.008 | [3] -0.012 | [4] -0.009 | [5] 0.018

USP24 (UniProt Q9UPU5)
inactive: [1] 0.114 | [2] 0.02 | [3] 0.105 | [4] -0.198 | [5] -0.033

TNFRSF8 (UniProt P28908)
inactive: [1] 0.012 | [2] 0.053 | [3] 0.036 | [4] -0.04 | [5] 0.021

WDR11 (UniProt Q9BZH6)
inactive: [1] -0.076 | [2] 0.067 | [3] 0.111 | [4] 0.05 | [5] 0.023

UCHL5 (UniProt Q9Y5K5)
inactive: [1] -0.048 | [2] 0.004 | [3] 0.043 | [4] 0.027 | [5] 0.004

XPO6 (UniProt Q96QU8)
inactive: [1] 0.35 | [2] 0.019 | [3] 0.082 | [4] 0.015 | [5] -0.072

XRCC6 (UniProt P12956)
Sequence of UniProt P12956 (P12956 whole entry, looked up): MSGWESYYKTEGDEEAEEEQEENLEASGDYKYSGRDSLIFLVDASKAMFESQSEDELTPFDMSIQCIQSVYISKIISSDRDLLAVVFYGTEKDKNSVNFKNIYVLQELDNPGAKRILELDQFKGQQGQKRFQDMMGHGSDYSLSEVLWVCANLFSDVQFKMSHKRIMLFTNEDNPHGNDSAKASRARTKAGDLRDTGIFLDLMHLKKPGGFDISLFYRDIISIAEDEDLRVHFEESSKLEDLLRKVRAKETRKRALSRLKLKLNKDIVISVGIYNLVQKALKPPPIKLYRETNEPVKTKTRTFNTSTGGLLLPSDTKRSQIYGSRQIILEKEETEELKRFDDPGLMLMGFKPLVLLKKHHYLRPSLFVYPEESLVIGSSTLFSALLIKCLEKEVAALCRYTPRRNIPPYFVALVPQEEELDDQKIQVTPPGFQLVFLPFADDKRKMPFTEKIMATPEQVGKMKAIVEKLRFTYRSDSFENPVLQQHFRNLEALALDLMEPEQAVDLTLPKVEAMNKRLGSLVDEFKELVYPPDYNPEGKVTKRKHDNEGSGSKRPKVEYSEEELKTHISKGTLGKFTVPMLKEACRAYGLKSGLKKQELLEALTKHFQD
inactive: [1] -0.04 | [2] 0.044 | [3] 0.114 | [4] -0.022 | [5] -0.003

UBA1 (UniProt P22314)
inactive: [1] -0.162 | [2] 0.044 | [3] 0.134 | [4] 0.044 | [5] -0.08

WEE1 (UniProt P30291)
inactive: [1] 0.116 | [2] -0.031 | [3] -0.059 | [4] 0.132 | [5] 0.11

TMEM9B (UniProt Q9NQ34)
inactive: [1] 0.043 | [2] 0.074 | [3] 0.093 | [4] -0.041 | [5] -0.011

USP7 (UniProt Q93009)
inactive: [1] -0.165 | [2] 0.026 | [3] 0.09 | [4] -0.01 | [5] -0.062

WDR75 (UniProt Q8IWA0)
inactive: [1] -0.031 | [2] -0.24 | [3] 0.002 | [4] 0.304 | [5] -0.089

TRAPPC13 isoform 5 (UniProt A5PLN9)
Sequence of UniProt A5PLN9 (A5PLN9 whole entry, looked up): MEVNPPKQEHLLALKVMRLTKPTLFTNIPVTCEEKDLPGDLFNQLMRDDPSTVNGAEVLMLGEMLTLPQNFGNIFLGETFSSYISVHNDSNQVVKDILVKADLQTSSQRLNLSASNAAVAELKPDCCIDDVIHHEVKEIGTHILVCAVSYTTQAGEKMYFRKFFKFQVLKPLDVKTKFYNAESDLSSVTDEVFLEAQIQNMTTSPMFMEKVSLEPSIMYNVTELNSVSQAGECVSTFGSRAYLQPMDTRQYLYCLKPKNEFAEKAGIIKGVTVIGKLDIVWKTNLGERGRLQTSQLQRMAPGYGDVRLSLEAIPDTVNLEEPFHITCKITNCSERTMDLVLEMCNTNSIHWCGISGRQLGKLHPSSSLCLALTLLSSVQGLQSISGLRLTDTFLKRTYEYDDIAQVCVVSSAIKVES
inactive: [1] -0.055 | [2] 0.154 | [3] 0.08 | [4] -0.013 | [5] -0.017

VTI1A (UniProt Q96AJ9)
inactive: [1] 0.032 | [2] 0.009 | [3] 0.091 | [4] -0.023 | [5] 0.07

TMEM106B (UniProt Q9NUM4)
inactive: [1] 0.039 | [2] -0.022 | [3] -0.008 | [4] -0.097 | [5] 0.034

WDR37 isoform 2 (UniProt Q9Y2I8)
inactive: [1] 0.039 | [2] -0.06 | [3] 0.062 | [4] 0.079 | [5] 0.054

VPS13B (UniProt Q7Z7G8)
inactive: [1] 0 | [2] -0.008 | [3] 0.068 | [4] -0.057 | [5] 0.031

VPS50 (UniProt Q96JG6)
inactive: [1] -0.039 | [2] 0.055 | [3] 0.022 | [4] -0.013 | [5] 0.01

USO1 isoform 2 (UniProt O60763)
Sequence of UniProt O60763 (O60763 whole entry, looked up): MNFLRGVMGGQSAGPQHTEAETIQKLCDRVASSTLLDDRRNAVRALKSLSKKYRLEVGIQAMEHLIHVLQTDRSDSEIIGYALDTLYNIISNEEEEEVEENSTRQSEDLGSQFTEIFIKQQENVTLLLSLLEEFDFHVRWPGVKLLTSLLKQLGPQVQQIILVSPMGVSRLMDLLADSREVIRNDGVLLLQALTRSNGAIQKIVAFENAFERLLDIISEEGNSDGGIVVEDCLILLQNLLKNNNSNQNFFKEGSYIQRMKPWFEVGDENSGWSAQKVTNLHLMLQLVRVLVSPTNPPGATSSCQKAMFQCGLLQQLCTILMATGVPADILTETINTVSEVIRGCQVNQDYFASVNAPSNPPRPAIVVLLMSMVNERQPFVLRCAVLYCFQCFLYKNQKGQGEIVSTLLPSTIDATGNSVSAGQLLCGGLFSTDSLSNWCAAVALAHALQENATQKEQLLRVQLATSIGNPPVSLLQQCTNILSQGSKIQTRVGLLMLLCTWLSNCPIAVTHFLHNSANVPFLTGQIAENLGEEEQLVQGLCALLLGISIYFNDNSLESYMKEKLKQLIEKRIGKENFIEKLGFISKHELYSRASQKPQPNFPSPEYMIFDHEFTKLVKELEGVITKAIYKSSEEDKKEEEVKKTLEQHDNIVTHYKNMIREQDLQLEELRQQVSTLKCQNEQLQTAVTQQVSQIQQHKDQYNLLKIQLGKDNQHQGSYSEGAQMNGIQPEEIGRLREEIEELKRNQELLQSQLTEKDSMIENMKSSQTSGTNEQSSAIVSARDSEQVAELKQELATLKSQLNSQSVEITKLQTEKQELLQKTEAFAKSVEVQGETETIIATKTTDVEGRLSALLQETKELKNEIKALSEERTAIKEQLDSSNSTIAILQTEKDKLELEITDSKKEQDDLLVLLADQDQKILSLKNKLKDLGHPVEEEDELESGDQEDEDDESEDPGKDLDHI
inactive: [1] -0.007 | [2] 0.012 | [3] 0.028 | [4] 0.012 | [5] 0.048

TOMM5 isoform 2 (UniProt Q8N4H5)
inactive: [1] 0.034 | [2] 0.047 | [3] -0.032 | [4] -0.029 | [5] 0.005

UFM1 (UniProt P61960)
inactive: [1] -0.019 | [2] 0.363 | [3] 0.049 | [4] -0.164 | [5] 0.083

TRIM4 (UniProt Q9C037)
inactive: [1] -0.049 | [2] -0.014 | [3] 0.254 | [4] -0.04 | [5] -0.038

TXN2 (UniProt Q99757)
Sequence of UniProt Q99757 (Q99757 whole entry, looked up): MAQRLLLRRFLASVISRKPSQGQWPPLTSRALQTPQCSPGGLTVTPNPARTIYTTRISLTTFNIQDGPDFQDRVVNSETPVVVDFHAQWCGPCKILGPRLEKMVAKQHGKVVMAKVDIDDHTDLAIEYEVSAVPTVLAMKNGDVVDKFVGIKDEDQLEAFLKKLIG
inactive: [1] 0.027 | [2] 0.144 | [3] 0.039 | [4] -0.079 | [5] -0.067

WASHC3 (UniProt Q9Y3C0)
Sequence of UniProt Q9Y3C0 (Q9Y3C0 whole entry, looked up): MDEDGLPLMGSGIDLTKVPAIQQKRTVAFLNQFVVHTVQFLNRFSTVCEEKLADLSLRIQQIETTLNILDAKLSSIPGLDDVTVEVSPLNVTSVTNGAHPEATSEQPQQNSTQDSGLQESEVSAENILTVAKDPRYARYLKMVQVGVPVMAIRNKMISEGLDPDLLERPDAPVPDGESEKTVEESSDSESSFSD
inactive: [1] 0.015 | [2] -0.022 | [3] 0.045 | [4] -0.001 | [5] 0.028

WBP4 (UniProt O75554)
inactive: [1] 0.012 | [2] 0.009 | [3] -0.024 | [4] 0.014 | [5] 0.051
